# PubChem BioAssay AID504466 (National Center for Advancing Translational Sciences (NCATS), 2011)
# The whole screen tested about 330,000 compounds, of which about 4,200 (1.3%) were called active. Where a call stands in place of a potency, no number is given. Roughly 6% stayed inconclusive and do not appear here. Calls follow the shape of the dose curve; as a rule, active = well fitted activation curve with a large enough effect; inconclusive = small, poorly fitted or top-dose-only effect; inactive = no such curve, though single readings can be large or run the other way. Only a selection was taken, and actives are over-represented in it overall.
# Test: qHTS screen for small molecules that induce genotoxicity in human embryonic kidney (HEK293T) cells expressing luciferase-tagged ELG1; also: nearly all actives have a fitted effect of over 60% in size
# Conditions: HEK293T ELG1-luciferase reporter, luminescence, 16 h; series mostly up to 46 µM
# Description: NIH Molecular Libraries Probe Production Network [MLPCN] NIH Chemical Genomics Center [NCGC] MLPCN Grant: 1 R03 MH092164-01 Assay Provider: Kyungjae Myung, NHGRI, NIH Keywords: MLPCN, qHTS, NCGC, genotoxicity, cancer Assay Overview: Cancer cells divide rapidly compared to normal cells in the body. During cell division, cancer cells need to duplicate their genome by DNA replication. The failure of genome duplication leads to cancer cells' death. Therefore, inhibitors of DNA replication could specifically kill cancer cells. Based on this concept, many chemotherapeutic agents were developed and have been used to treat cancer patients. However, there are a limited number of agents available in the clinical setting, and some of those that do exist have low efficacy and severe side effects. Therefore, if we can find the compounds that effectively block DNA replication either by directly damaging DNA or by inhibiting other cellular mechanisms, the options for cancer treatment will be broadened. With this in mind, we developed a quantitative high-throughput ELG1-luciferase reporter gene assay. Since the level of human ELG1 protein is enhanced in response to genetic stresses, increases in luciferase activity can be used to identify compounds that cause genetic stress.
# Assay Protocol Summary: For genotoxicity screening, 2,000 cells in 5 uL/well were dispensed into white, solid-bottom 1536-well plates using a solenoid-based dispenser. Following transfer of 23 nL compound or DMSO vehicle by a pin tool, the plates were incubated 16 hr at 37 °C and 5% CO2. 5 ul ONE-Glo (Promega) was then added to each plate and following a 30 min incubation at room temperature, luciferase activity was quantified on a ViewLux CCD-based plate reader.
# Potency is read from the fitted curve at half-maximal effect.
row,Structure (SMILES),Potency
1,CC[N+](C)(CC)CCC[n+]1c(-c2ccccc2)c2cc(N)ccc2c2ccc(N)cc21,inactive
2,CC[C@H]1CN2CCc3cc(OC)c(OC)cc3[C@@H]2C[C@@H]1C[C@H]1NCCc2cc(OC)c(OC)cc21,inactive
3,COC(=O)[C@@H]1C(OC(=O)c2ccccc2)CC2CCC1N2C (stereo not given in full),inactive
4,CN(C)C(=O)Oc1ccc2c(c1)O/C(=C\c1ccccc1)C2=O,20.6 µM (active)
5,COC1=CC=C2[C@H]3Cc4ccc(OC)c5c4[C@@]2(CCN3C)C1O5 (stereo not given in full),inactive
6,COc1ccc(C2CC(c3cccs3)=NN2c2nc(C)c(C(C)=O)s2)cc1OC (stereo not given),20.6 µM (active)
7,Oc1ccc2c3c1OC1[C@H](O)CC[C@@]4(O)[C@@H](C2)N(CC2CC2)CC[C@]314 (stereo not given in full),inactive
8,CCC(=O)c1ccc(OCC(=O)N2CCN(CC(=O)Nc3ccc(C)cc3)CC2)cc1,inactive
9,c1cc2c(cc1C1OCC3C(c4ccc5c(c4)OCO5)OCC13)OCO2 (stereo not given),inactive
10,O=C(OCCN1CCOCC1)C1(c2ccccc2)CCCC1,inactive
11,CCOC(=O)c1c(-c2ccccc2)oc2ccc(OC(=O)N(C)C)cc12,inactive
12,O=C(/C=C/c1cccs1)c1cc(Cl)ccc1OC(=O)N1CCOCC1,inactive
13,C[C@]12CC[C@H](O)CC1=C([N+](=O)[O-])CC1C2CC[C@@]2(C)C1CC[C@@H]2O (stereo not given in full),inactive
14,CN(C)C(=O)Oc1ccc(OCc2cccc[n+]2C)cc1,inactive
15,O=C(OCC(=O)c1cccs1)C1=COCCO1,18.4 µM (active)
